Screening results deposited in PubChem by Broad Institute.
aSyn UTR act = Activators via SNCA 5'UTR binding, MLPCN; alpha-synuclein 5'UTR reporter, activators screen; activity score, % (tested at 7.5 µM), hits read low; 300,000 tested, 7.1% active; in the data active means activity score below about -60%
Hits are given with their value. Only a sample is shown.

For Cc1ccc(C(NC(=O)NCCCN2CCOCC2)=C(Cl)Cl)cc1F the results were aSyn UTR act -70.
For COc1ccc(C(=O)NNC(=S)NC(=O)C(C)(C)C)cc1 the results were aSyn UTR act inactive.
For Cc1ccc(C(=O)Nc2ccc(NC(=O)c3ccco3)c(C)c2)cc1 the results were aSyn UTR act -67.5.
Screening COc1ccc(NC(=O)C#Cc2ccccc2)cc1 returned aSyn UTR act -385.3.
NS(=O)(=O)c1ccc(C(=O)Nc2ccc(-c3nc4cccnc4s3)cc2)cc1 was read as aSyn UTR act -121.
`COc1ccc(C2=Nc3ccccc3OC2)cc1` gave aSyn UTR act -189.
`CC(=O)c1ccc(OCc2cc(C(=O)N3CC[C@@H]4CCCC[C@H]4C3)no2)cc1` gave aSyn UTR act -126.
For COc1ccc2nc3sc(C(=O)NCCN4CCc5ccccc5C4)cc3cc2c1 the results were aSyn UTR act -69.
`OCc1c(OCc2cccc(F)c2)ccc2ccccc12` gave aSyn UTR act -111.
`Cc1cc(/C=C2/SC(=O)N(CC(=O)N3CCOCC3)C2=O)c(C)n1-c1ccccc1F` gave aSyn UTR act -143.2.
`O=C(O)c1ccc(N/N=C/c2ccc3c(c2)OCO3)cc1` gave aSyn UTR act inactive.
COc1ccccc1N1CCN(/N=C/C=C\c2ccco2)CC1 was read as aSyn UTR act -136.
`COc1ccc(C(=O)C[n+]2ccc3ccccc3c2C)cc1` gave aSyn UTR act -143.8.
CCSc1nnc(NC(=O)C(C)(C)C)s1 was read as aSyn UTR act -107.
`COc1ccc2cnn(-c3ccc(OC(F)(F)F)cc3)c(=O)c2c1OC` gave aSyn UTR act -90.1.
`Cc1ccc(N2C(=O)c3cccc4c([N+](=O)[O-])ccc(c34)C2=O)c2cccnc12` gave aSyn UTR act inactive.
O=C(c1ccc2oc(CCCc3ccccc3)nc2c1)N1CCCC1 was read as aSyn UTR act -140.9.
For CC(C)N1CCc2c(sc(NC(=O)c3ccc4ccccc4c3)c2C(N)=O)C1 the results were aSyn UTR act -97.0.
For CN(C)c1ccc(NC(=O)/C=C/c2c(Cl)cccc2Cl)cc1 the results were aSyn UTR act -80.
Screening C=CCn1c(=O)c2ccccc2n2c(Sc3nnnn3-c3ccccc3)nnc12 returned aSyn UTR act -74.
Cc1nc(NC(=O)c2csc3ccccc23)sc1C was read as aSyn UTR act -141.
For CCN1CCN(C(=O)c2cc(COc3ccc(C(C)=O)cc3OC)on2)CC1 the results were aSyn UTR act -146.
Screening CCc1ccc(O)c(N=Cc2ccccc2O)c1 returned aSyn UTR act -69.6.
For CNc1ccccc1C(=O)OCC(=O)c1ccccc1 the results were aSyn UTR act -71.
For Cc1ccc(O)c(C=Nc2cc(C)ccc2O)c1 the results were aSyn UTR act -91.7.
COc1ccc(N2C(=O)c3ccccc3NC2(C)C)cc1 was read as aSyn UTR act -69.
Cc1cccc(Cn2cc(SCC(=O)Nc3nccs3)c3ccccc32)c1 was read as aSyn UTR act -156.
For COCCn1c(C)cc(C(=O)COC(=O)c2ccc(Br)o2)c1C the results were aSyn UTR act -100.
`O=C(NC1CCCCCC1)c1ccc(OCC2CCCO2)cc1` (stereo not drawn) gave aSyn UTR act -97.
Screening COCCNC(=O)c1ccc2c3n(nc2c1)-c1ccc(C)cc1CO3 returned aSyn UTR act -150.5.
Screening CCC1CCCCN1CC(O)Cn1c2ccccc2n2c(=O)cc(C)c(C#N)c12 (stereo not drawn) returned aSyn UTR act -64.
CC1CCN(C(=O)CSCC(=O)Nc2nc(-c3cccs3)cs2)CC1 was read as aSyn UTR act -89.
Screening CSc1ccccc1NC(=O)c1cnc2scc(C)n2c1=O returned aSyn UTR act -108.1.
For Cc1ccccc1-n1c(C)cc(/C=N/Nc2ccc([N+](=O)[O-])cn2)c1C the results were aSyn UTR act -76.
`Cc1cc(NC(c2ccc(Cl)cc2)c2ccc3cccnc3c2O)no1` (stereo not drawn) gave aSyn UTR act inactive.
`COc1ccccc1NC(=S)Nc1ccc2cn[nH]c2c1` gave aSyn UTR act -101.2.
`N#C/C(C(N)=O)=C1/CCc2ccccc2N1` gave aSyn UTR act -63.
`O=C(Nc1cccc(-c2ccc(N3CCOCC3)nn2)c1)c1ccccc1` gave aSyn UTR act -80.
Screening CC(=O)Nc1ccc2nc(C)n(Cc3ccc(Cl)cc3)c(=O)c2c1 returned aSyn UTR act -78.
For COC(=O)c1ccc(N=NN2CCCCCC2)cc1 the results were aSyn UTR act -134.
`OCc1ccccc1OCCOc1ccc(Cl)c2cccnc12` gave aSyn UTR act -95.
Screening COc1ccc(C(=O)Nc2ccc3nc(C)c(C)nc3c2)cc1 returned aSyn UTR act -87.
For CCOc1ccccc1-n1c(CN2CCN(C(=O)c3ccco3)CC2)nc2ccccc2c1=O the results were aSyn UTR act inactive.
Screening COCCC1CCCCN1C(=O)c1cc(COc2cccc(C(C)=O)c2)on1 (stereo not drawn) returned aSyn UTR act -96.
CCc1ccc(OCc2cnc(Cl)s2)cc1 was read as aSyn UTR act -78.
Screening Cc1csc(Nc2ccc(Cl)cc2)n1 returned aSyn UTR act -113.
